Screening data from PubChem BioAssay.
DT40 TDP1 no CPT: qHTS for Inhibitors of human tyrosyl-DNA phosphodiesterase 1 (TDP1): qHTS in cells in absence of CPT; DT40 Tdp1-/- hTDP1 cells, no CPT, ATP luminescence, 48 h; Potency, µM (highest dose often 46.2 µM), inactives show top-dose activity change, negative = growth inhibition, actives largely listed as inhibitors; actives 15% (n = 420,000); AID 686978, 2013; note: potency is the fitted concentration of half-maximal effect; nearly all actives have a fitted effect of over 55% in size
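No-CPT arm: Tdp1-/-;hTDP1 DT40 cells (400/well) plus compounds, incubated ≥48 hr at 37 °C. Readout CellTiter-Glo luminescence.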
IL1B secr inh: qHTS for Inhibitors of Inflammasome Signaling: IL-1-beta AlphaLISA Primary Screen | THP-1 LPS/ATP IL-1B secretion, AlphaLISA, 16 h; hits give low values | activity change, % at 57.5 µM | actives 4.7% (n = 360,000) | AID 743279, 2014; in the data active = activity change below about -50%; inconclusive = mostly about -30% to -49%
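THP-1 cells pretreated 1 hr with compounds (up to 57.5 uM final), then stimulated with LPS (250 ng/mL final) plus ATP (1.25 mM final); secreted IL-1B measured by AlphaLISA after 16 hr, decreased signal indicating inhibition.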
HT1080-NT tox: qHTS for induction of synthetic lethality in tumor cells producing 2HG: qHTS for the HT-1080-NT fibrosarcoma cell line | actives 1.6% (n = 360,000) | AID 686970, 2013 | HT-1080-NT fibrosarcoma viability, CellTiter-Glo ATP luminescence, 48 h | Potency, µM (doses to about 46.1 µM), for inactives: at the highest dose activity, negative = less viability, usual class: cytotoxic;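 note: NT is the 2HG producing partner of a matched IDH1 knockdown line; potency is the fitted concentration of half-maximal effect; 0% = DMSO-treated cells and -100% = media-only wells without cells; nearly all actives have a fitted effect of over 55% in size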
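Toxicity toward the 2HG-producing NT line was scored as %Activity, normalised to DMSO and no-cell wells, from CellTiter-Glo luminescence after 48 hours' treatment.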
DT40 TDP1 CPT: qHTS for Inhibitors of human tyrosyl-DNA phosphodiesterase 1 (TDP1): qHTS in cells in presence of CPT. chicken DT40 Tdp1-/-;hTDP1 cells + 20 nM CPT, ATP luminescence, 48 h. Potency, µM (titrated, usually from 46.2 µM), inactives show at the highest dose activity change, negative = growth inhibition, actives largely listed as inhibitors. actives 12% (n = 420,000); note: potency is the fitted concentration of half-maximal effect; nearly all actives have a fitted effect of over 55% in size
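Cell growth measured by CellTiter-Glo luminescence after a minimum 48 h, 37 C compound exposure with 20 nM CPT in Tdp1-knockout DT40 cells stably expressing hTDP1, seeded 400/well; qHTS titration format.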
HT1080 IDH1KD tx: qHTS for induction of synthetic lethality in tumor cells producing 2HG: qHTS for the HT-1080-IDH1KD cell line | actives 2% (n = 360,000) | Potency, µM (series often up to 46.1 µM), without a hit: top-dose activity, negative = toxicity, most hits filed as cytotoxic | HT-1080 IDH1 knockdown viability, ATP luminescence, 48 h;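 note: potency is the fitted concentration of half-maximal effect; 0% = DMSO wells and -100% = cell-free medium wells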
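Viability of IDH1-knockdown HT-1080 fibrosarcoma cells was assessed by CellTiter-Glo after 48 h at 37 °C with titrated compound; concentration-effect curves were classified by fit quality and response size.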
Active calls of the source: *; u = inconclusive; x = no result shown; [ ] = dose if it differs, or a comment. Only some compounds are listed: those with a hit (about 19% of all), similar ones and a draw of the others. Unless noted, calls come from the whole dose curve; as a rule, active = well fitted curve in the direction sought with a large enough effect; inconclusive = small, poorly fitted or top-dose-only effect, or another doubt; inactive = no such curve, though single readings can be large; an effect the other way counts as inactive or inconclusive. Unless noted, % is set by controls: 0 for no effect and ±100 for the full control effect.

SMILES | DT40 TDP1 no CPT | IL1B secr inh | HT1080-NT tox | DT40 TDP1 CPT | HT1080 IDH1KD tx
CCCCCn1c(NC(=O)c2ccco2)c(S(=O)(=O)c2ccc(C)cc2)c2nc3ccccc3nc21 | 18µM* | -7 | u | 21µM* | u
CCc1nc2c(OCc3c(C)noc3C)cccn2c1N(C)C(=O)c1ccccc1F | -13% | 74 | 19% | -12% | 8%
Cc1csc2nc(COc3ccc(NC(=O)COc4ccccc4F)cc3)cc(=O)n12 | 15µM* | x | x | u | x
O=C(Nc1ccncc1)c1cc(C2CCCCN2C(=O)CCCc2ccccc2)on1 (stereo not drawn) | 15µM* | 2 | 0% | 16µM* | -9%
CCOc1ccc(N(CC(=O)Nc2ccccc2C)S(=O)(=O)c2c(C)noc2C)cc1 | 2.9µM* | 29 | 4.6µM* | 4.6µM* | 3.7µM*
Clc1ccc(-c2nc(N3CCOCC3)nc3ccccc23)cc1 | u | 21 | 6% | u | 26%
CC(C)N(C(=O)[C@H]1C[C@H](CC(=O)NCCC2=CCCCC2)C(=O)N2CCc3c([nH]c4cc(-c5ccco5)ccc34)[C@]12C)C(C)C | u | -69* | -27% | u | u
CCOCc1nnc(NC(=O)CS(=O)(=O)c2ccc(C)cc2)s1 | -18% | 2 | 8% | -4% | 0%
CCCn1c(SCC(=O)N2CCCC(C)C2)nnc1-c1cccnc1 (stereo not drawn) | -15% | -2 | 18% | -10% | 8%
Cc1ccc2nc3c(cc(C(N)=S)c(=N)n3CCCOC(C)C)c(=O)n2c1 | 16µM* | -9 | u | 16µM* | 11µM*
CCCCCc1c(C)nc(Nc2ccccc2)[nH]c1=O | 18µM* | -4 | -26% | 21µM* | -21%
CCCC(=O)C1=C(O)C(C(=O)OC)C(C)(C)CC1=Nc1ccc(N)cc1 (stereo not drawn) | -10% | 3 | 3% | -19% | 9%
O=C(CCn1c(=O)[nH]c2ccccc2c1=O)N1CCN(c2ccc(Cl)cc2)CC1 | -25% | 23 | 7% | u | 4%
COc1cc2nc(C3CC3)n(NC(=O)c3ccc(Cl)cc3)c(=O)c2cc1OC | 23µM* | 23 | u | u | u
COC(=O)c1c(NC(=O)CSc2ncnc3ccccc23)sc(C)c1C | 23µM* | 12 | -10% | 18µM* | -10%
Cc1cnc(-n2ncc(C(=O)N(C)C3CCOC3)c2-c2cccs2)nc1-c1ccc(F)cc1 (stereo not drawn) | -20% | x | x | 14%[9.04 µM] | x
Cc1ccccc1Cn1c(=N)n(CC(O)c2ccco2)c2ccccc21 (stereo not drawn) | 15µM* | -77* | u | 18µM* | u
CCc1nc2ccc(C(=O)N(C)Cc3ccccc3)cn2c1N(C)Cc1ccc(OC)cc1 | 12µM* | -14 | u | 12µM* | -24%
CC#CCC(C)[C@H](O)/C=C/[C@@H]1[C@H]2c3cccc(CCCC(=O)O)c3O[C@H]2C[C@H]1O (stereo partly drawn) | 3% | x | x | 3% | x
COc1ccc(NC(=O)CN(C)C(=O)c2cn(-c3ccccc3)nc2-c2ccc(F)cc2)cc1 | u | -53* | -21% | u | -12%
O=C(CSC1=NCCS1)NC(c1ccccc1)c1ccccc1 | 16µM* | -72* | u | u | u
COc1cccc(CN2CCC2(C)C(=O)Nc2cnc3ccccc3c2)c1F (stereo not drawn) | 18µM* | 0 | -27% | u | u
O=C(NC(=S)Nc1ccccc1N1CCCCC1)c1cccs1 | 21µM* | 11 | -14% | 16µM* | u
Oc1ccccc1/C=N/Nc1nc2ccccc2o1 | 2.9µM* | 49 | u | 3.3µM* | u
O=C(CN1C(=O)S/C(=C\c2ccccc2F)C1=O)NC1CCS(=O)(=O)C1 (stereo not drawn) | 19% | -15 | 16% | -9% | 0%
SMILES | DT40 TDP1 no CPT | IL1B secr inh | HT1080-NT tox | DT40 TDP1 CPT | HT1080 IDH1KD tx
Cc1cc(C)cc(NC(=O)c2ccc([N+](=O)[O-])o2)c1 | 6.5µM* | -96* | u | 7.3µM* | 16µM*
COc1ccc(C(C)C)cc1-c1cncc(NC(C)=O)n1 | u | -96* | 0% | -26% | -5%
Cc1ccc2nc(-c3ccc(NC(=O)CNC4CC4)cc3)sc2c1 | 18µM* | -4 | 3% | 16µM* | -3%
CSc1nsc(SCC(=O)Nc2ccc(Cl)c(C(=O)O)c2)n1 | 0% | 4 | 16% | 0% | -1%
CSc1nnc(CNS(=O)(=O)c2ccc(F)cc2F)n1-c1ccccc1C | -13% | x | x | u | x
COc1ccc(NC(=O)c2c(-c3ccc(C)cc3)nnc3ccccc23)c(OC)c1 | 16µM* | x | x | 18µM* | x
Cn1cc(S(=O)(=O)c2ccccc2)c(=O)c2cc(F)c(N3CCCC3)cc21 | -21% | x | x | -17% | x
CCOc1ccc(-n2c(Cc3cc(=O)[nH]c(=O)[nH]3)nnc2SCC(=O)Nc2nnc(C)s2)cc1 | -3% | 0 | 20% | 2% | 1%
COCCNc1nc2c(c(=O)n(Cc3cccc(Br)c3)c(=O)n2C)n1C | 23µM* | 26 | -1% | u | 3%
O=C(c1ccccc1Cc1ccccc1)N1CCN(S(=O)(=O)c2ccccc2[N+](=O)[O-])CC1 | u | -3 | -5% | u | -19%
Cc1ccc(Nc2nc3nonc3nc2Nc2cccc(C(F)(F)F)c2)cc1Cl | 0.46µM* | x | x | 0.52µM* | x
C/C(=N\NC(=O)COc1ccccc1-c1ccccc1)c1ccccn1 | 2.6µM* | -7 | u | 2.6µM* | u
O=C(COc1ccccc1)N/N=C/c1ccc2c(c1)OCO2 | -36% | -21 | -25% | 10% | u
C=CCc1cccc(/C=N/NC(=O)C(C)Nc2ccc(C)cc2)c1O (stereo not drawn) | 8.2µM* | 0 | -24% | 16µM* | u
O=C(/C=C/c1ccco1)N(Cc1ccccc1F)C1CCS(=O)(=O)C1 (stereo not drawn) | -2% | 7 | 7% | 1% | 10%
Cc1ccnc(NC(=O)C2CCC(CNc3c(N4CCCC4)c(=O)c3=O)CC2)c1 (stereo not drawn) | u | -67* | -17% | -1% | -9%
CCOC(=O)c1ccc(NC(=O)C2CCCN(c3ncnc4onc(-c5ccc(F)cc5)c34)C2)cc1 (stereo not drawn) | 15µM* | x | x | 21µM* | x
CC(C)(C)NC(=O)COC(=O)c1ccccc1OCC(=O)Nc1ccc(Br)cc1 | -27% | 3 | -26% | -3% | -23%
